From PubChem BioAssay (EPA / NIEHS)
Activity calls are given as the source filed them. The calls were made as follows: active = hit-call score of the fitted dose curve at least 0.9, where 1 is the maximum; inactive = score below 0.9.

Assays:
[1] = ATG_CRE_CIS: Attagene CIS-FACTORIAL HepG2 Assay for human cAMP Responsive Element (CRE) binding protein 3 (AID 2282926); conditions: HepG2 CRE cis-reporter, Attagene multiplexed mRNA; actives raise or lower the signal
How it was run: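 Liver-derived HepG2, transfected with a CRE-containing reporter panel, exposed 24 h; transcript levels sized and quantified by capillary electrophoresis of labelled amplicons; signal changes either way referenced to vehicle.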

[2] = biological target: CCAAT/enhancer-binding protein beta (Homo sapiens) (UniProt P17676); assay: ATG_C_EBP_CIS: Attagene CIS-FACTORIAL HepG2 Assay for human CCAAT/Enhancer Binding Protein (C/EBP) beta (AID 2282927); conditions: HepG2 Attagene cis-factorial transcription factor reporter; actives raise or lower the signal
CCAAT/enhancer-binding protein beta (Homo sapiens), sequence (P17676 whole entry, looked up): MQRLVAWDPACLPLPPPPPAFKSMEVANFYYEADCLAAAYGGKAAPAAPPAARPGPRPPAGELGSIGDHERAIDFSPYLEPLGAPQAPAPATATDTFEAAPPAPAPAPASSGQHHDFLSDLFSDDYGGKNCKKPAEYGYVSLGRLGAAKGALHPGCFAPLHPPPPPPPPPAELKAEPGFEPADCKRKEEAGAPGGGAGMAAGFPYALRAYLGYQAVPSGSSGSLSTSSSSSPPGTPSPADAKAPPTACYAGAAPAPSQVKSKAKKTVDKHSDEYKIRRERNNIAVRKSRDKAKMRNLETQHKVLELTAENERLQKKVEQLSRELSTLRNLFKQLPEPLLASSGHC
How it was run: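 HepG2 transiently transfected with multiplexed reporter units under cis-regulatory promoters reporting endogenous C/EBPb activity. After 24 h exposure, reporter mRNA assayed by RT-PCR, fluorescent labelling, HpaI digestion and capillary electrophoresis; bidirectional fitting versus DMSO.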

[3] = ATG_CMV_CIS: Attagene CIS-FACTORIAL HepG2 Assay for human CMV (Internal Marker) (AID 2282928); conditions: HepG2 CMV promoter reporter, transcription factor profiling; actives raise or lower the signal;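 also: endpoint acts as a background internal control marker rather than a target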
How it was run: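 Fluorescence intensity of RT-PCR-derived reporter fragments, resolved by capillary electrophoresis, gives the signal. HepG2 liver cells bearing transfected cis-element reporters were treated 24 h; activity in either direction was fit relative to DMSO-treated controls.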

[4] = ATG_DR4_LXR_CIS: Attagene CIS-FACTORIAL HepG2 Assay for human Liver X Receptor (LXR), DR4 submotif (AID 2282929); conditions: HepG2 Attagene DR4 cis-reporter, mRNA transcription; actives raise or lower the signal
How it was run: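 Total RNA from 24 h-treated, MRTU-transfected HepG2 cells underwent reverse transcription, PCR, fluorescent primer extension and restriction digestion before capillary electrophoresis. Both increases and decreases in reporter signal were fitted against DMSO.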

[5] = biological target: Aryl hydrocarbon receptor (Homo sapiens) (UniProt P35869); assay: ATG_Ahr_CIS: Attagene CIS-FACTORIAL HepG2 Assay for human Aryl Hydrocarbon Receptor (Ahr) (AID 2282930); conditions: HepG2 AhR cis-factorial reporter transcription; actives raise or lower the signal
Aryl hydrocarbon receptor (Homo sapiens), sequence (P35869 whole entry, looked up): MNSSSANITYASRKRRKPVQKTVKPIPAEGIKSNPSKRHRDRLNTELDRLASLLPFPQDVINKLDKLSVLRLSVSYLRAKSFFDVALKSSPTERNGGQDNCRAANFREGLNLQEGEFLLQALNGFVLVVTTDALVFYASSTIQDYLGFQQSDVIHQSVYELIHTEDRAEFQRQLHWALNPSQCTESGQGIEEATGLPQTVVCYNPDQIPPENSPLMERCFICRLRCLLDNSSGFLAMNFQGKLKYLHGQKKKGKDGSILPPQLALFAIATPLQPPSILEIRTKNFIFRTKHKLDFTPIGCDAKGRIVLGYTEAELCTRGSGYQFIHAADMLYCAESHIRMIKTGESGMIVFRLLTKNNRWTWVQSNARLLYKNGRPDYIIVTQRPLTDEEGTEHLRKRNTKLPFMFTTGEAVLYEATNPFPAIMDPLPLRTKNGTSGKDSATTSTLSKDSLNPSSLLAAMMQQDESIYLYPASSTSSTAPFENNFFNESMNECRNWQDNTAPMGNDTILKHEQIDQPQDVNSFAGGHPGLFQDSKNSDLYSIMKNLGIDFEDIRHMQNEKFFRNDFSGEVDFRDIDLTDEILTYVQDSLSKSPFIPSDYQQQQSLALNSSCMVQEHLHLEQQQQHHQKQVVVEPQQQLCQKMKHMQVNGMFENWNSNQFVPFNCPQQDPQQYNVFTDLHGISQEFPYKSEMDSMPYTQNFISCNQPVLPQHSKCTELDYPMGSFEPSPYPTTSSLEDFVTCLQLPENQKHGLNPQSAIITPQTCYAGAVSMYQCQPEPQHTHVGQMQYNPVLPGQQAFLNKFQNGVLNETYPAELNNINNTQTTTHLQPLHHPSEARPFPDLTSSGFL
How it was run: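 HepG2 cells transiently transfected with cis-element-driven multiplexed reporter units; endogenous AhR activity read as reporter mRNA 24 h after dosing, via RT-PCR, 6-FAM labelling, HpaI digestion and capillary electrophoresis. Bidirectional fit relative to DMSO.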

[6] = ATG_AP_1_CIS: Attagene CIS-FACTORIAL HepG2 Assay for human Activator Protein 1 (AP-1) (AID 2282931); conditions: HepG2 Attagene cis-factorial AP-1 reporter mRNA; actives raise or lower the signal
How it was run: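 HepG2, transient cis-reporter transfection; 24 h; readout RT-PCR/CE fluorescence; DMSO baseline, gain and loss fitted.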

[7] = ATG_AP_2_CIS: Attagene CIS-FACTORIAL HepG2 Assay for human Activator Protein 2 (AP-2) (AID 2282932); conditions: HepG2 AP-2 cis-reporter, Attagene transcription factor profiling; actives raise or lower the signal
How it was run: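 Read-out: fluorescent reporter mRNA via RT-PCR and capillary electrophoresis, 24 h post-dose in transiently transfected HepG2. Endogenous factors drive cis-promoter reporters; gain or loss of signal fitted bidirectionally against DMSO.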

[8] = ATG_BRE_CIS: Attagene CIS-FACTORIAL HepG2 Assay for human Bone Morphogenetic Protein (BMP) Response Element (BRE) (AID 2282933); conditions: HepG2 BMP response element reporter, Attagene transcription factor profiling; actives raise or lower the signal
How it was run: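 Multiplexed cis-reporter assay, HepG2, 24 h exposure. mRNA from reporter units quantified via RT-PCR/CE; DMSO baseline; bidirectional curve fit.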

[9] = biological target: Transcription factor E2F1 (Homo sapiens) (UniProt Q01094); assay: ATG_E2F_CIS: Attagene CIS-FACTORIAL HepG2 Assay for human E2F Transcription Factor 1 (AID 2282935); conditions: HepG2 Attagene cis-reporter, E2F reporter RNA transcripts; actives raise or lower the signal
Transcription factor E2F1 (Homo sapiens), sequence (Q01094 whole entry, looked up): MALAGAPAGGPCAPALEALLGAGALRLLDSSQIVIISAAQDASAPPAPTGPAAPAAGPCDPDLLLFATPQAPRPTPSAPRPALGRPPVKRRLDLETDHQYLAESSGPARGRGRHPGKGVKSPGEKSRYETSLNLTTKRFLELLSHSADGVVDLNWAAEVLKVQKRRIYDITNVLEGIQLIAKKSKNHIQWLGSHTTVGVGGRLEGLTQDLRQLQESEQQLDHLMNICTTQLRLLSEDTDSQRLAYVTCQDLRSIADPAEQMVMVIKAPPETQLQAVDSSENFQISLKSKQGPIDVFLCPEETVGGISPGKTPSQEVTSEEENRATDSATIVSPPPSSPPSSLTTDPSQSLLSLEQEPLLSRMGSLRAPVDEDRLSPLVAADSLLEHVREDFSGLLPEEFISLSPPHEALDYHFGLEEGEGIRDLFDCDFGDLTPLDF
How it was run: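 Transient MRTU transfection of HepG2; 24 h compound exposure; RNA → oligo(dT) RT → PCR → FAM label → HpaI cut → CE fluorescence. Gain/loss of signal fit against DMSO.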

[10] = biological target: Retinoic acid receptor alpha (Homo sapiens) (UniProt P10276); assay: ATG_DR5_RAR_CIS: Attagene CIS-FACTORIAL HepG2 Assay for human Retinoic Acid Receptor Alpha (RARE), DR5 submotif (AID 2282934); conditions: HepG2 Attagene cis-factorial RARE DR5 reporter, mRNA; actives raise or lower the signal
Retinoic acid receptor alpha (Homo sapiens), sequence (P10276 whole entry, looked up): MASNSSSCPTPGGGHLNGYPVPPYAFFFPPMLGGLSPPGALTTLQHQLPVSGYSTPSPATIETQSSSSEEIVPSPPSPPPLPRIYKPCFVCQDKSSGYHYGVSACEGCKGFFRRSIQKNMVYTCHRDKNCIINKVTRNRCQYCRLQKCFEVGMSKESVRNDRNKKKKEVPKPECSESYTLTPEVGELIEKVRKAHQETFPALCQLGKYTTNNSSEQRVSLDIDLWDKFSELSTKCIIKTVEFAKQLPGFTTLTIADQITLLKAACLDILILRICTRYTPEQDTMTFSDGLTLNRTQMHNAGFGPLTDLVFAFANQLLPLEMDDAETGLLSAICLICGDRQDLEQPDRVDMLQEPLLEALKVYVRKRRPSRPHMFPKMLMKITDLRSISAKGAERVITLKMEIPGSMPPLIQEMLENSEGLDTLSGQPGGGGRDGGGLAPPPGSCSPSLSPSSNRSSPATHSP
How it was run: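 HepG2 cells transiently transfected with multiplexed reporter units; DR5 cis-element drives reporter through endogenous transcription factors. After 24 h dosing, reporter mRNA quantified by RT-PCR, fluorescent labeling, HpaI digestion and capillary electrophoresis; bidirectional fitting versus DMSO.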

Measured: AC50

O=C1OC2(c3cc(Br)c(O)c(Br)c3Oc3c2cc(Br)c(O)c3Br)c2c(Cl)c(Cl)c(Cl)c(Cl)c21
active: [5] 15.1 µM
not listed: [10]
inactive: all other assays above

Clc1ccc(Cl)c(Cl)c1Cl
active: [5] 31.7 µM
not listed: [10]
inactive: all other assays above

NCCCCCCN
not listed: [10]
inactive: all other assays above

CCCCNC(=O)NS(=O)(=O)c1ccc(C)cc1
not listed: [10]
inactive: all other assays above

CCCCC(CC)COC(=O)/C=C\C(=O)OCC(CC)CCCC (configuration not stated)
inactive: [3] | [5] | [7] | [8]
active: [1] 45 µM | [2] 56.9 µM | [4] 54.7 µM | [6] 52.7 µM | [9] 100 µM

CC(C)[C@@H]1CC[C@@H](C)CC1=O
not listed: [10]
inactive: all other assays above

CCn1c2ccccc2c2cc(N)ccc21
active: [3] 31.7 µM | [5] 5.05 µM | [8] 100 µM
not listed: [10]
inactive: all other assays above

CC(=O)OCc1ccc2c(c1)OCO2
not listed: [8] | [10]
inactive: all other assays above

CCOC(=O)c1ccccc1OC
not listed: [8]
inactive: all other assays above

O=C(O)CN(CCN(CC(=O)O)CC(=O)O)CCN(CC(=O)O)CC(=O)O
not listed: [10]
inactive: all other assays above

Nc1cccc(S(=O)(=O)c2cccc(N)c2)c1
not listed: [8] | [10]
inactive: all other assays above

CC(C)OP(=O)(CP(=O)(OC(C)C)OC(C)C)OC(C)C
not listed: [10]
inactive: all other assays above

CCC(=O)/C=C/C1C(C)=CCCC1(C)C (configuration not stated)
not listed: [8] | [10]
inactive: all other assays above

O=C(O)CCSCCC(=O)O
not listed: [10]
inactive: all other assays above

CCCCNC(=O)NS(=O)(=O)c1ccc(N)cc1
not listed: [8] | [9]
inactive: all other assays above

CCCCO
not listed: [10]
inactive: all other assays above

OC1OC[C@@H](O)[C@H](O)[C@H]1O (some centres not stated)
not listed: [10]
inactive: all other assays above

Nc1ccc(S(N)(=O)=O)cc1
not listed: [10]
inactive: all other assays above

Cc1ccc(S)cc1
active: [3] 34.4 µM | [4] 59.7 µM | [6] 119 µM | [8] 100 µM
not listed: [10]
inactive: all other assays above

CCc1ccc(C=O)cc1
not listed: [8] | [10]
inactive: all other assays above

NCCCN1CCOCC1
not listed: [10]
inactive: all other assays above

O=c1cc(-c2ccccc2)oc2cc(O)cc(O)c12
active: [3] 3.31 µM | [4] 7.76 µM | [5] 5.85 µM
not listed: [8] | [9]
inactive: all other assays above

CC(=O)c1c(C)cc(C(C)(C)C)cc1C
not listed: [10]
inactive: all other assays above

Cc1ccc(C(=O)O)o1
not listed: [10]
inactive: all other assays above

CC(C#N)(CCC(=O)O)N=NC(C)(C#N)CCC(=O)O (configuration not stated)
not listed: [8] | [10]
inactive: all other assays above

CC(=O)/C=C/C1=C(C)CCCC1(C)C
not listed: [10]
inactive: all other assays above
